This is a sample that favours compounds with a hit; in the whole collection about 7.3% have one here.
SMN2 splice enh = enhancers of SMN2 splice variant expression. HEK293 SMN2-luciferase splicing reporter, luminescence, 30-36 h. Potency, µM (top dose mostly 46.1 µM), inactives show top-dose activity change, positive = activation, most hits filed as activators. hit rate 2.8% among 210,000. AID 1458; note: % of control where 0% means no effect; nearly all actives have a fitted effect of over 55% in size
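HEK293 cells carry an SMN2 minigene-luciferase reporter in which exon 7 inclusion puts luciferase in frame. Cells were seeded at 2000 cells/well, attached for 10-12 hours, then exposed to compounds for 30-36 hours at 37C before ONE-Glo luminescence.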
ELG1 genotox = genotoxicity induction in ELG1-luciferase HEK293T cells | HEK293T ELG1-luciferase reporter, luminescence, 16 h | Potency, µM (top dose mostly 46 µM), without a hit: top-dose activity change, positive = activation, usual class: activators | hit rate 1.3% among 330,000 | AID 504466; note: % of control where 0% means no effect; nearly all actives have a fitted effect of over 60% in size
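HEK293T cells expressing luciferase-tagged ELG1 were exposed to compound or DMSO vehicle for 16 hr at 37 °C and 5% CO2. Luciferase activity was then measured with ONE-Glo after 30 min at room temperature.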
FLuc counter = counter-screen for miR-21 project: firefly luciferase inhibitors or activators. P08659. purified FLuc, Km substrates, luminescence inhibition. Potency, µM (highest dose often 57.5 µM), without a hit: at the highest dose activity change, negative = inhibition, actives largely listed as inhibitors. hit rate 6.9% among 360,000;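 note: plate controls were vehicle for no effect and reference inhibitor for full effect; nearly all actives have a fitted effect of over 55% in size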
Target sequence (P08659 whole entry, looked up): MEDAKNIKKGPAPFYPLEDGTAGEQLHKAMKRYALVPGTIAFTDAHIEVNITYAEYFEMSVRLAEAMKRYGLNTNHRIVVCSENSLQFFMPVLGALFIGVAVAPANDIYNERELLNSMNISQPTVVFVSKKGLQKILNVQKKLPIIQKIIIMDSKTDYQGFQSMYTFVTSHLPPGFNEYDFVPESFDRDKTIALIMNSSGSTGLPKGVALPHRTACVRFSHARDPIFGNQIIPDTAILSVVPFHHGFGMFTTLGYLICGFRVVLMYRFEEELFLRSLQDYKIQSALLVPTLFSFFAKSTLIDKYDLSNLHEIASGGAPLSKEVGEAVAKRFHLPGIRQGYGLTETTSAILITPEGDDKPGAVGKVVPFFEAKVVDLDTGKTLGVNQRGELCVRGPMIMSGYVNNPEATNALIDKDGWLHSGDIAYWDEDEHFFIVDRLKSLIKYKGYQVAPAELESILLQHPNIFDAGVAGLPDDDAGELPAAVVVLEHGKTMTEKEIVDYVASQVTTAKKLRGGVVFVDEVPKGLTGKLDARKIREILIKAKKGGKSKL
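Biochemical qHTS of compounds, final roughly 60 µM downward over six points, against 10 nM purified firefly luciferase using Km concentrations of substrates (10 uM D-luciferin, 10 uM ATP) in Tris acetate pH 7.5 buffer; luminescence output.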
KinaseGlo FLuc = counter-screen: inhibitors of Kinase-Glo firefly luciferase. Kinase-Glo luciferase, ATP luminescence, 8 min. Potency, µM (highest dose often 38.3 µM), for the others: top-dose activity change, negative = inhibition, hits mostly inhibitors. hit rate 0.28% among 200,000. AID 1379; note: % is set by controls: 0 for no effect and ±100 for the full control effect; nearly all actives have a fitted effect of over 60% in size
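Compounds were added to a substrate mix at pH 7.2 (50 mM imidazole, 10 uM ATP, within the enzyme's linear range), followed by Kinase-Glo detection reagent; luminescence was measured after 8 minutes at ambient temperature.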
Rab9 promoter act = Rab9 promoter activation. Potency, µM (highest dose often 9.22 µM), for inactives: top-dose activation, negative = inhibition, hits mostly activators. Huh7 Rab9 promoter-luciferase reporter, luminescence, 24 h. AID 485297. hit rate 2.8% among 320,000; note: % of control where 0% means no effect; nearly all actives have a fitted effect of over 60% in size
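Huh7 reporter line, Rab9 promoter upstream of luciferase. Compound exposure 24 h at 37 °C in reduced-serum medium with 10% FBS. Read-out: luminescence.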
NPC1 prom act = activates the NPC1 promoter; Potency, µM (highest dose often 9.22 µM), for inactives: at the top dose activation, actives largely listed as activators; hit rate 2.4% among 320,000; Huh7 NPC1 promoter luciferase reporter, 24 h; note: % of control where 0% means no effect; nearly all actives have a fitted effect of over 60% in size
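In 1536-well qHTS, Huh7 cells harboring an NPC1 promoter–luciferase construct received compound for 24 h; activation was quantified by luminescence following luciferase reagent addition.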
Starred values were filed as active, the others as inactive. Calls come from the whole dose curve; as a rule, active = well fitted curve in the direction sought with a large enough effect; inconclusive = small, poorly fitted or top-dose-only effect, or another doubt; inactive = no such curve, though single readings can be large; an effect the other way counts as inactive or inconclusive. Potency is the fitted concentration of half-maximal effect.

Screening O=C(NCCCNC(=O)c1ccco1)c1ccc(Cl)cc1 returned ELG1 genotox inconclusive, FLuc counter -13%, Rab9 promoter act -3% and NPC1 prom act 1%.
Screening CCOc1ccc(-c2nc(CCl)cs2)cc1 returned SMN2 splice enh inconclusive, ELG1 genotox inconclusive, FLuc counter 3µM*, KinaseGlo FLuc -5%, Rab9 promoter act 2.2µM* and NPC1 prom act inconclusive.
COc1ccc(-c2nc(SCC(=O)Nc3cccc(C(C)=O)c3)n[nH]2)cc1 was read as FLuc counter 6.7µM*.
Screening COC(=O)c1ccc(CSc2ncnc3c2nnn3-c2ccc(OC)cc2)o1 returned SMN2 splice enh -1%, ELG1 genotox 2%, FLuc counter 21µM*, KinaseGlo FLuc 0%, Rab9 promoter act -4% and NPC1 prom act 12%.
`Cc1cccc(NC(=O)C2COc3ccccc3O2)n1` (stereo not drawn) gave ELG1 genotox 7%, FLuc counter inconclusive, Rab9 promoter act 20% and NPC1 prom act 30%.
For COc1ccc(N=Cc2c(O)ccc3ccccc23)cc1 the results were ELG1 genotox -10%, FLuc counter 13µM*, KinaseGlo FLuc -3%, Rab9 promoter act -3% and NPC1 prom act -2%.
COc1ccccc1-n1c(=O)n(C)c2c(C(N)=O)nc(-c3cc(OC)c(OC)c(OC)c3)nc21 was read as FLuc counter -4%.
CC(C)c1ccc(-c2cc(C(=O)N3CCOCC3)c3cc(Br)ccc3n2)cc1 was read as ELG1 genotox -9%, FLuc counter 9.5µM*, Rab9 promoter act 21% and NPC1 prom act 3%.
COc1ccc(-c2ccc(SCC(=O)N3CC(=O)Nc4ccccc43)nn2)cc1 was read as ELG1 genotox 3%, FLuc counter 3µM*, Rab9 promoter act 28% and NPC1 prom act 25%.
Cc1cc(/C=C2\SC(=S)NC2=O)c(C)n1-c1ccccc1 was read as ELG1 genotox inconclusive, FLuc counter 0.54µM*, Rab9 promoter act 0.63µM* and NPC1 prom act 1µM*.
Screening O=C(Cn1cnc2ccccc2c1=O)c1ccc2ccccc2c1 returned SMN2 splice enh inconclusive, FLuc counter inconclusive and KinaseGlo FLuc -3%.
CC(C)COc1ccc(-c2nn(-c3ccccc3)cc2CO)cc1 was read as ELG1 genotox 0%, FLuc counter inconclusive, Rab9 promoter act -5% and NPC1 prom act 0%.
Screening CC1CCc2sc(C(=O)NN)cc2C1 (stereo not drawn) returned ELG1 genotox -4%, FLuc counter inconclusive, Rab9 promoter act 7% and NPC1 prom act 5%.
For O=C(N/N=C\c1ccc(Cl)s1)C1COc2ccccc2O1 (stereo not drawn) the results were ELG1 genotox 1%, FLuc counter -15%, Rab9 promoter act 2% and NPC1 prom act -17%.
Screening Nc1ccc(C(=O)Oc2ccc([N+](=O)[O-])cc2)c(O)c1 returned ELG1 genotox -1%, FLuc counter 15µM*, Rab9 promoter act 2% and NPC1 prom act -2%.
For O=C(Nc1ccc(Cl)cc1Cl)c1ccc2c(=O)n3c(nc2c1)CCC3 the results were ELG1 genotox inconclusive, FLuc counter 11µM*, Rab9 promoter act 1.4µM* and NPC1 prom act 1.8µM*.
For c1ccc2c(Nc3nnc(-c4ccncc4)s3)cccc2c1 the results were SMN2 splice enh inconclusive, ELG1 genotox 18%, FLuc counter 5.4µM*, KinaseGlo FLuc -13%, Rab9 promoter act inconclusive and NPC1 prom act inconclusive.
Cc1ccc(-n2ncc(C(=O)NCCCN3CCN(C)CC3)c2C2CCN(C(=O)OC(C)(C)C)CC2)cc1 was read as FLuc counter -3%.
CC(C)CCNC(=O)c1ccc(-c2ccccc2)cc1 was read as SMN2 splice enh 7.9µM*, ELG1 genotox inconclusive, FLuc counter 9.5µM*, KinaseGlo FLuc -3%, Rab9 promoter act 3.5µM* and NPC1 prom act inconclusive.
Screening COC(=O)c1nnc(N[C@@H](Cc2c[nH]c3ccccc23)C(=O)OC)nc1C(=O)OC returned SMN2 splice enh 14% and KinaseGlo FLuc 5%.
Screening CCOc1ccc(NC(=O)CCC(=O)Nc2nnc(CC)s2)cc1 returned ELG1 genotox 16%, FLuc counter -1%, Rab9 promoter act -1% and NPC1 prom act 19%.
Screening c1ccc(Nc2ncnc3sccc23)cc1 returned ELG1 genotox 0%, FLuc counter inconclusive, Rab9 promoter act -1% and NPC1 prom act 1%.
For CCCCc1nc2ccccc2n2c(-c3ccc(OC)cc3)c3c(=O)n(C)c(=O)n(C)c3c12 the results were SMN2 splice enh 8% and FLuc counter -2%.
Screening O=C(COc1cccc2cccnc12)Nc1ccccc1 returned SMN2 splice enh inconclusive, ELG1 genotox 11%, FLuc counter 21µM*, KinaseGlo FLuc -1%, Rab9 promoter act 4µM* and NPC1 prom act inconclusive.
Cc1ccc(CN2CCN(CC(C)C)C(CCO)C2)s1 (stereo not drawn) was read as ELG1 genotox inconclusive, FLuc counter 17µM*, KinaseGlo FLuc -2%, Rab9 promoter act inconclusive and NPC1 prom act 25%.
`COc1cccc(Cn2c(C)c(CNCc3ccccc3Cl)c(C(=O)O)c2C)c1` gave SMN2 splice enh 2% and FLuc counter 5%.
COc1ccc2ncc3c(-c4ccccc4)nn(-c4ccc(C)c(C)c4)c3c2c1 was read as SMN2 splice enh 5% and FLuc counter -8%.
COc1ccccc1C(=O)C1CCCN(C(=O)c2cn3cc(Cl)ccc3n2)C1 (stereo not drawn) was read as ELG1 genotox 3%, FLuc counter 13µM*, KinaseGlo FLuc -3%, Rab9 promoter act -3% and NPC1 prom act -4%.
